A selection: hits, their analogues and other compounds. The true share with any hit is near 12%.
L3MBTL1 inh: inhibitors of human L3MBTL1. 230,000 tested, 0.66% active. Potency, µM (series often up to 57.1 µM), for the others: at the highest dose activity, negative = inhibition, usual class: inhibitors. AlphaScreen L3MBTL1–H3K9me1 peptide binding. Q9Y468. AID 485360; also: % is scaled to controls: 0 for no effect and ±100 for the full control effect; nearly all actives have a fitted effect of over 60% in size
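Displacement of a biotinylated histone H3(1-15) peptide monomethylated at Lys9 (75 nM) from L3MBTL1 (50 nM) was measured by AlphaScreen after a 30 min room-temperature compound incubation; cefsulodin titration served as intraplate control.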
BAZ2B inh: blocks human BAZ2B; AID 504333; 360,000 tested, 4.4% active; AlphaScreen BAZ2B-H3K14Ac peptide displacement; Q9UIF8; Potency, µM (top dose mostly 114 µM), for inactives: at the highest dose activity change, negative = inhibition, hits mostly inhibitors; also: % is scaled to controls: 0 for no effect and ±100 for the full control effect; nearly all actives have a fitted effect of over 60% in size
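AlphaScreen displacement: compounds (up to 110uM) incubated 30 min at room temperature with a preformed 50 nM BAZ2B/50 nM biotinylated H3K14Ac peptide complex in PBS pH 7.4 with Tween-20. Donor and acceptor beads at 10 ug/mL final added, 20 min light-protected before reading.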
JMJD2A Tudor inh: blocks the human JMJD2A Tudor domain; O75164; AlphaScreen JMJD2A-Tudor / H3K4me3 peptide binding; Potency, µM (series often up to 114 µM), for inactives: top-dose activity change, negative = inhibition, hits mostly inhibitors; 390,000 tested, 4.4% active; also: % is scaled to controls: 0 for no effect and ±100 for the full control effect; nearly all actives have a fitted effect of over 50% in size
HP1b chromo inh: inhibitors of HP1-beta chromodomain binding to methylated histone tails | 390,000 tested, 0.56% active | AID 540317 | AlphaScreen HP1-beta / biotin-H3K9me3 peptide binding | Potency, µM (series often up to 114 µM), inactives show at the top dose activity change, negative = inhibition, actives largely listed as inhibitors; also: nearly all actives have a fitted effect of over 70% in size
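AlphaScreen: HP1-beta (50 nM) preformed 30 min with biotin-H3(1-18)K9me3 peptide (50 nM) in PBS pH 7.4, 0.01% Tween-20. Compound added for 30 min at RT, then streptavidin donor/nickel chelate acceptor beads (10 ug/mL) for 30 min.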
Sfp inh: blocks B. subtilis Sfp PPTase activity | Q9F4F7 | Biochemical Sfp PPTase activity, qHTS | Potency, µM, for the others: largest response in the series, negative = inhibition, usual class: inhibitors | 310,000 tested, 3.5% active;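 also: the enzyme is Sfp with the accession as filed and its product quenches rhodamine fluorescence; 0% = enzyme reaction without inhibitor and -100% = no enzyme wells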
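Fluorescence-quenching assay with 15 nM Sfp, 5 uM rhodamine-CoA and 12.5 uM BHQ-2-labelled ybbR peptide in pH 7.6 Hepes/MgCl2 buffer. Enzyme was pre-incubated with compound for 15 min at room temperature. Rate was taken from the 30-min fluorescence change (525/598 nm).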
G9a inh: G9a (human) methyltransferase inhibition. Q96KQ7. G9a H3K9 monomethylation, AlphaScreen, 2 h. Potency, µM (titrated, usually from 102 µM), for inactives: at the highest dose activity, negative = inhibition, actives largely listed as inhibitors. 350,000 tested, 8.8% active. AID 504332; also: % is scaled to controls: 0 for no effect and ±100 for the full control effect; nearly all actives have a fitted effect of over 75% in size
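Compounds were preincubated with 20 nM G9a for 15 min, after which biotinylated H3K9 peptide (500 nM) and SAM (20 uM) started a 2 h room-temperature reaction. Monomethylated product was quantified by antibody-based AlphaScreen chemiluminescence.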
An asterisk follows results filed as active; [ ] = another dose, or the depositor's remark. Calls follow the shape of the dose curve; as a rule, active = well fitted curve in the direction sought with a large enough effect; inconclusive = small, poorly fitted or top-dose-only effect, or another doubt; inactive = no such curve, though single readings can be large; an effect the other way counts as inactive or inconclusive. Potency is read from the fitted curve at half-maximal effect.

`COc1cc(F)c(S(=O)(=O)N2CCN(S(=O)(=O)c3ccco3)CC2)c(F)c1` gave JMJD2A Tudor inh -20%.
For CN(C)C(=O)CCc1ccc2c3c([nH]c2c1)[C@]1(C)[C@@H](C(=O)N2CCCCC2)C[C@H](CC(=O)NCC24CC5CC(CC(C5)C2)C4)C(=O)N1CC3 the results were L3MBTL1 inh -12%, JMJD2A Tudor inh -34% and HP1b chromo inh -3%.
For CCN(C(=O)CSc1nnnn1-c1ccccc1)c1c(N)n(Cc2ccccc2)c(=O)[nH]c1=O the results were L3MBTL1 inh 1%, BAZ2B inh -6%, JMJD2A Tudor inh -13%, HP1b chromo inh 36%, Sfp inh -19% and G9a inh 13µM*.
For Nc1c2c(nc3ccccc13)N(c1ccccc1)CC2 the results were L3MBTL1 inh -5%, BAZ2B inh 0%, JMJD2A Tudor inh 35µM*, HP1b chromo inh inconclusive, Sfp inh -101% and G9a inh inconclusive.
For O=C(NC(=S)N(Cc1ccccc1)c1ccccn1)C1CC1 the results were L3MBTL1 inh 4%, BAZ2B inh 2%, JMJD2A Tudor inh -2%, HP1b chromo inh 13%, Sfp inh -25% and G9a inh 14µM*.
For ON=C1c2ccccc2-c2ccccc21 the results were BAZ2B inh 5%, JMJD2A Tudor inh 3%, HP1b chromo inh 29%, Sfp inh 5% and G9a inh 0%.
`CCCCNC(=O)c1ccccc1Cl` gave BAZ2B inh 1%, JMJD2A Tudor inh -1%, HP1b chromo inh 34%, Sfp inh 17% and G9a inh 0%.
Cc1ccccc1N1C(=O)CC2(CCCC2)CC1=O was read as BAZ2B inh -14%, JMJD2A Tudor inh 2%, HP1b chromo inh 43%, Sfp inh 23% and G9a inh -11%[59 µM].
O=C(/C=C/c1ccc([N+](=O)[O-])cc1)OCC(=O)N1CCCC1 was read as L3MBTL1 inh 8%, JMJD2A Tudor inh -12% and HP1b chromo inh 12%.
Screening CCOC(=O)C(C)N1C(=O)S/C(=C\c2ccc(-c3ccccc3C(=O)O)o2)C1=O (configuration not stated) returned BAZ2B inh 25µM*, JMJD2A Tudor inh 22µM*, HP1b chromo inh inconclusive, Sfp inh -17% and G9a inh 10µM*.
COc1ccc(-c2nnc(SCC(=O)Nc3c(Cl)cc(Cl)cc3C(=O)O)o2)cc1 was read as L3MBTL1 inh 14%, JMJD2A Tudor inh -28% and HP1b chromo inh -1%.
CC(C)NC(=S)NC(=O)c1ccc(-c2ccccc2)cc1 was read as L3MBTL1 inh -1%, BAZ2B inh -31%, JMJD2A Tudor inh -33%, HP1b chromo inh -6%, Sfp inh -20% and G9a inh 40µM*.
Cc1ccc(-n2c(Cn3ncc4ccccc4c3=O)n[nH]c2=S)cc1 was read as L3MBTL1 inh 6%[11.4 µM], BAZ2B inh inconclusive, JMJD2A Tudor inh 8.9µM*, HP1b chromo inh 39%, Sfp inh -11% and G9a inh 7.9µM*.
For Cc1cc(C(=O)COC(=O)CC2Sc3ccccc3NC2=O)c(C)n1-c1ccc(Br)cc1 (configuration not stated) the results were L3MBTL1 inh inconclusive, BAZ2B inh -39%, JMJD2A Tudor inh -27%, HP1b chromo inh -2%, Sfp inh -6% and G9a inh 56µM*.
Screening COC(=O)c1ccc(C(=O)OC)c(NC(=O)N2CC3CCCN3c3ccccc32)c1 (configuration not stated) returned BAZ2B inh 25µM*, JMJD2A Tudor inh inconclusive, HP1b chromo inh -17% and G9a inh 14µM*.
Screening COc1cccc(/C=N/Nc2nnc(C)n2N)c1OCc1ccccc1Cl returned L3MBTL1 inh 10%, BAZ2B inh 16%, JMJD2A Tudor inh -30%, HP1b chromo inh 8%, Sfp inh -7% and G9a inh 22µM*.
COc1ccc(C(CNS(=O)(=O)c2ccccc2)N2CCN(C)CC2)cc1 (configuration not stated) was read as L3MBTL1 inh -3%, BAZ2B inh -6%, JMJD2A Tudor inh -8%, HP1b chromo inh 28% and G9a inh -50%.
`Cc1ccc(NC(=O)CSc2nnc(CNC(=O)c3ccco3)n2C)cc1` gave L3MBTL1 inh 25%, BAZ2B inh -5%, JMJD2A Tudor inh -12%, HP1b chromo inh 27% and G9a inh 14%[2.33 µM].
N#Cc1cccc(-c2nc(N3CCNCC3)c3ccccc3n2)c1 was read as Sfp inh 8%.
For COc1ccc(OCc2ccc(-c3nc(C#N)c(N4CCC(C)CC4)o3)o2)cc1 the results were BAZ2B inh 3.5µM*, JMJD2A Tudor inh inconclusive, HP1b chromo inh inconclusive and G9a inh 3.5µM*.
For CCN1/C(=C2\C(=O)N(C)C(=S)N2C)C=Cc2cc(OC)ccc21 the results were L3MBTL1 inh -1%, BAZ2B inh 56µM*, JMJD2A Tudor inh inconclusive, HP1b chromo inh inconclusive, Sfp inh 50µM* and G9a inh 7.9µM*.
`COc1ccc(Cl)cc1NC(=O)c1cc(-c2ccc3c(c2)OCO3)on1` gave BAZ2B inh -1%, JMJD2A Tudor inh -6%, HP1b chromo inh 45% and G9a inh 5%[59 µM].
Screening CC1=CC(=O)[C@@H]2C[C@H]1C2(C)C returned Sfp inh 32%.
Cc1cc(C)nc(SCCCNCc2ccccc2)n1 was read as BAZ2B inh -38%, JMJD2A Tudor inh -15%, HP1b chromo inh 28%, Sfp inh -6% and G9a inh 50µM*.
COc1cc(/C=N/Nc2nc(=O)[nH]nc2C)cc(OC)c1O was read as L3MBTL1 inh 6%, BAZ2B inh 3%, JMJD2A Tudor inh inconclusive, HP1b chromo inh -13%, Sfp inh 35µM* and G9a inh inconclusive.
`O=C(c1csnn1)N1CCC2(CC1)CCN(c1ccncc1)CC2` gave Sfp inh -1% and G9a inh 5%[12.7 µM].
For CC(=O)OC1CC[C@@]2(C)C(CC[C@@]3(C)C2CC=C2C4CC(C)(C)CC[C@]4(C(=O)O)CC[C@@]23C)C1(C)C (some centres not stated) the results were Sfp inh -1% and G9a inh -1%[2.33 µM].
